Assay results: PubChem BioAssay AID686978 (National Center for Advancing Translational Sciences (NCATS), 2013)
In all, about 420,000 compounds went through this assay and about 64,000 (15%) were called active. Another 27% or so got no clear call; they are omitted. Not all results are given here. Unmarked numbers belong to inactive results. Calls come from the whole dose curve; as a rule, active = well fitted inhibition curve with a large enough effect; inconclusive = small, poorly fitted or top-dose-only effect; inactive = flat fitted curve, though single readings scatter.

Test: qHTS for Inhibitors of human tyrosyl-DNA phosphodiesterase 1 (TDP1): qHTS in cells in absence of CPT; note: nearly all actives have a fitted effect of over 55% in size
Settings: DT40 Tdp1-/- hTDP1 cells, no CPT, ATP luminescence, 48 h; activity change, negative = growth inhibition: at 46.2 µM (top of the series)
Description: Human tyrosyl-DNA phosphodiesterase 1 (TDP1) is a novel repair gene, and we propose to use it as a new target for anticancer drug development. TDP1 is not an essential protein, but under treatment with topoisomerase I poison (camptothecin: CPT), TDP1 works as a critical factor for cell survival. To directly identify novel TDP1 inhibitors active in a cellular environment, we have knocked-out the Tdp1 gene in chicken DT40 cells (Tdp1-/-) and generated a complemented counterpart cells that contains a stable transfection of the human TDP1 gene (Tdp1-/-;hTDP1 cells). For the primary screen, Tdp1-/-;hTDP1 cells will be exposed to small molecules in the presence or absence of CPT, and their growth kinetics will be evaluated after 48 hours by measuring ATP activity. […] The hit compounds will then be evaluated in the presence or absence of CPT using Tdp1-/- cells. […] In tertiary assays, biochemical gel-based assays will be used to assess whether the hit compounds specifically target TDP1.
To this end, we have screened this cell line against the MLSMR in two primary screens. In one screen we add CPT and in the other we screen in the absence of CPT; this AID represents the screen where CPT was absent.
NIH Chemical Genomics Center [NCGC]
NIH Molecular Libraries Probe Centers Network [MLPCN]
Assay Submitter (PI): Yves Pommier, NCI
DT40-hTDP1 cells without 20 nM Camptothecin (add 20 microL of DMSO in 1 L of cell culture medium) were dispensed at 400 cells/5microL/well in tissue culture treated 1536-well white wall/solid bottom assay plates (Greiner Bio-One North America, NC, U.S.A.) using a Multidrop Combi 8 channel dispenser (Thermo Fisher, Waltham, MA, USA). 23 nL compounds and controls were transferred using the pin tool (Kalypsys, San Diego, CA, USA) to the assay plates. The assay plates were then incubated at 37 masculineC for a minimum 48 hr. Three microL of Cell Titer Glo solution was added to the plates and incubated at RT in dark for 30 min. Luminescence was read using ViewLux (Perkin Elmer) with 1 sec exposure slow speed, high gain and 2x binning.
% is set by controls: 0 for no effect and ±100 for the full control effect; potency is the fitted concentration of half-maximal effect.

Structure (SMILES)	activity change, negative = growth inhibition [%]	Potency
O=C(NCCc1cccc(F)c1)C1CC(O)CN1C(=O)Nc1ccccc1 (stereo not drawn)	-11.9	
COc1ccc(C(=O)Nc2nonc2-c2ccc(OC)c(OC)c2)cc1Cl		23.1 µM (active)
NS(=O)(=O)c1ccc(NS(=O)(=O)/C=C/c2ccccc2)cc1	-16.4	
Cn1c(=O)c(=O)n(C)c2cc(S(=O)(=O)NCCN3CCN(c4ccccc4F)CC3)ccc21	-7.78	
CS(=O)(=O)N(C(=O)NC(=O)NC1CCS(=O)(=O)C1)C1CCCCC1 (stereo not drawn)	-1.68	
COCCCN(C(=O)CSCc1ccc(C)cc1)c1c(N)n(Cc2ccccc2)c(=O)[nH]c1=O	-1.36	
Cc1csc2ncc(C(=O)N(Cc3ccccc3)c3ccccn3)c(=O)n12	-24.4	
CS(=O)(=O)N(CC(=O)N1CCN(c2ccc(F)cc2)CC1)C1CCCCC1	-11.2	
Fc1ccccc1OCCCCn1cncn1	-6.12	
CCOC(=O)c1cn(CC(=O)Nc2ccc(C(C)C)cc2)nn1	-21.1	
COc1cc(OC)c(/C=N/NC(=O)c2ccc([N+](=O)[O-])cc2)cc1Br	-16.1	
O=C(NCc1ccco1)C(=O)c1cn(CC(=O)N2CCCCCC2)c2ccccc12	-8.99	
CC(C)(C)C(=O)Cn1c(NCCO)nc2ccccc21	-3.49	
COc1ccccc1N1CCN(c2ncnc3onc(-c4cccc(Cl)c4)c23)CC1	-0.348	
Cc1cc(Nc2ccccc2)nc(N)n1	-15.7	
CCCc1nc(SCC(=O)N2CCCC2)c2c(=O)n(C)c(=O)n(C)c2n1	-0.452	
CN(Cc1ccccc1)Cc1ccccc1F	-26.3	
COc1ccccc1C(=O)NC(=O)COC(=O)C1CC1	-0.675	
O=c1cc(Cl)c2ccccc2n1-c1ccccc1	-3.55	
COc1cccc(NC(=O)C2CCCN2C(=O)OCc2ccccc2)c1 (stereo not drawn)	-24.9	
CC1C(=O)N(Cc2cn(Cc3ccco3)nn2)CCS(=O)(=O)N1Cc1ccc(-c2cccc(CO)c2)cc1 (stereo not drawn)		9.2 µM (active)
CCCNC(=O)c1cc(C2CCCCN2C(=O)OC)on1 (stereo not drawn)	-3.68	
COc1cccc(-c2coc3cc4oc(=O)c(CC(=O)O)c(C)c4cc23)c1	-9.2	

Structure (SMILES)	activity change, negative = growth inhibition [%]	Potency
O=C(CSc1ccc([N+](=O)[O-])cn1)Nc1ccc(N2CCOCC2)c(Cl)c1	-0.829	
Cc1nc2nc3c(cn2n1)C(=O)CC(c1ccccc1)C3 (stereo not drawn)	-25.6	
O=C(Nc1ccn(Cc2ccccc2)n1)c1n[nH]c([N+](=O)[O-])c1Cl	-23.2	
CCCCCCSc1nsc(N)n1	-28	
O=C(CSc1nnc(Nc2ccccc2F)s1)NC1CCCC1	-13.1	
CC(=O)N(C)c1ccc(NC(=O)Nc2cccc3ccccc23)cc1	5.69	
CNC(=O)CN1C(=O)c2ccccc2S1(=O)=O	-4.63	
O=S(=O)(c1ccc(Br)cc1)c1nc(-c2ccccc2)oc1NCc1cccnc1	-18.3	
Cc1nc(C(F)(F)F)ccc1C(=O)N1CCC1(C)C(=O)NS(=O)(=O)c1ccccc1Cl (stereo not drawn)	4.11	
Cc1ccc(NC(=O)C2CCCN2C(=O)OCc2ccccc2)cc1C (stereo not drawn)	-15.4	
CC1(C)C=C2[C@H]3CC[C@@H]4[C@@]5(C)CCC(=O)C(C)(C)[C@@H]5CC[C@@]4(C)[C@]3(C)CC[C@@]2(C(=O)O)CC1		8.2 µM (active)
COc1ccc(C)cc1S(=O)(=O)NC1CCCCC1	-6.83	
NS(=O)(=O)c1ccc(CCNC(=O)Nc2ccc(Cl)cc2)cc1	-22.3	
Cc1ccc(NC(=O)CSc2sc3c(O)cc(=O)[nH]c3c2C#N)cc1C	0.436	
CN(C(=O)CSc1nnnn1-c1ccccc1)C1CCCCC1	0.578	
COc1ccc(Cl)cc1S(=O)(=O)N1CCC(O)(c2ccc(Cl)cc2)CC1	-23.4	
CC1CN(C(=S)Nc2cccc(F)c2)CC(C)O1 (stereo not drawn)	-12.5	
CC1CN(Cc2nc3c(c(=O)n(C)c(=O)n3C)n2Cc2cccc(Cl)c2)CC(C)O1 (stereo not drawn)	-12.8	
O=C(Nc1cccc(-c2nc3ccccc3[nH]2)c1)c1ccc(C(=O)Nc2cccc(-c3nc4ccccc4[nH]3)c2)cc1		18.4 µM (active)
Cn1c(C(=O)N2CCC(C(N)=O)CC2)cc2c(=O)n(C)c3ccccc3c21	-19	
CC(C)C(=O)NCC(c1cccs1)S(=O)(=O)c1ccc(F)cc1 (stereo not drawn)	11.1	
Cc1c(C(=O)N(C)C)sc2c1c(=O)n(-c1ccc(F)cc1)c(=O)n2CC(=O)N(C)c1ccccc1	-0.482	
O=[N+]([O-])c1ccc(F)cc1Oc1nc(-c2cccnc2)nc2ccccc12		18.4 µM (active)

Structure (SMILES)	activity change, negative = growth inhibition [%]	Potency
CN1CCN(CC#CCC2(O)c3ccccc3-c3ccccc32)CC1	-7.87	
CC1CCCN(Cc2nc3c(c(=O)n(C)c(=O)n3C)n2CC(=O)c2ccccc2)C1 (stereo not drawn)		16.4 µM (active)
Cc1ccc(C(=O)Nc2ccc(OCc3cc(=O)n4c(C)csc4n3)cc2)cc1	-16.5	
CCCCC(c1nnnn1CS(=O)(=O)c1ccc(C)cc1)N1CCC(C(N)=O)CC1 (stereo not drawn)	-20.1	
O=C(CSc1nnc(-c2ccco2)o1)NCC(=O)c1ccccc1	-11.8	
COc1ccc2[nH]c(=O)c(CNc3ccc(C)c(C)c3)cc2c1		8.2 µM (active)
O=C(Nc1ccnc(-c2ccncc2)n1)c1cccs1	11	
C=C[C@](C)(O)CCC1C(=C)CCC2[C@@](C)(CO)CCC[C@@]12C (stereo partly drawn)		18.4 µM (active)
Cc1ccc(CNC(=O)CN2CCN(Cc3ccc(Cl)cc3)C2=O)cc1	-6.2	
Cc1ccc(C)c(Nc2nnc(-c3ccc(C)c(S(=O)(=O)N4CCCCC4)c3)c3ccccc23)c1		9.2 µM (active)
O=C1C(c2[nH]c3ccccc3c2O)=Nc2ccccc21	-16.4	
COc1ccc(C)cc1N(C)C(=O)c1c(C)oc2ncnc(N3CCOCC3)c12	-5.93	
CCCCOCCCNC(=O)C[C@@H]1C[C@@]2(C(=O)OC)CCCCC=C2N(CCC2=CCCCC2)C1=O		23.1 µM (active)
O=C1CSC(=S)N1c1ccc(Cl)c(Cl)c1	-2.25	
Cc1ccc(S(=O)(=O)N2CCCCC2)cc1C(=O)N1CCN(CCO)CC1	17.8	
CCOC(=O)N1CCN(C(=O)C[C@@H]2C[C@@]3(C(=O)OC)CCCCC=C3N(CCC3=CCCCC3)C2=O)CC1		16.4 µM (active)
O=C(O)c1ccccc1-c1cccc2nncn12	-7.8	
CCCCN(C(=O)c1ccc(C)o1)c1c(N)n(CCCC)c(=O)[nH]c1=O	13.2	
O=C(Nc1ccc(Cl)cn1)c1cnn2cccnc12	-23	
CC(C)OCCCNc1ncnc2c1[nH]c1ccc(F)cc12		2.91 µM (active)
COc1cc(NS(=O)(=O)c2ccc3ccccc3c2)c2ncccc2c1		7.31 µM (active)
CC(C)(C)NC(=O)NC(=O)COC(=O)C1c2ccccc2Oc2ccccc21	-11.4	
